Eight molecules from PubChem BioAssay (Tox21) can be followed below.

“And” between values parts separate entries of the source, which are not always exact repeats. Identical values can stand only once. Results filed as inconclusive are left out. The source holds several records for some structures; these can differ, active in one and inactive in another. The source made the active and inactive calls. Unless noted, calls follow the shape of the dose curve; as a rule, active = well fitted curve in the direction sought with a large enough effect in the repeat runs; inconclusive = weak or mixed curves; inactive = no such curve, though single readings can be large; an effect the other way counts as inactive or inconclusive.

Assay [1] can be described thus: qHTS assay for small molecules that induce genotoxicity in human embryonic kidney cells expressing luciferase-tagged ATAD5 (AID 651632). Also: nearly all actives have a fitted effect of over 15% in size. A digest of the protocol: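 DMSO vehicle served as the control. HEK293T reporter cells, 16 hr at 37C, then 30 min Amplite at room temperature; ATAD5 induction is measured as luciferase activity.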
Assay [2] can be described thus: qHTS assay for small molecule agonists of the p53 signaling pathway - cell viability (AID 651633; calls by dose curve; also: series mostly up to about 83 µM; nearly all actives have a fitted effect of over 30% in size). In outline:
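p53RE-bla cells, seeded at 4,000 per well and rested 5 h at 37 C/5% CO2, received compounds in DMSO for 16 h at 37 C. CellTiter-Glo was then added, and luminescence was read after 30 min at room temperature to gauge cytotoxicity.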

Assay [3] can be described thus: qHTS assay for small molecules that induce genotoxicity in human embryonic kidney cells expressing luciferase-tagged ATAD5 - cell viability (AID 651634; calls by dose curve; also: nearly all actives have a fitted effect of over 25% in size). In outline: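 Here HEK293T cells with the ATAD5 luciferase reporter are incubated with test compounds for 15.5 hr, and cytotoxicity is then gauged by measuring protease activity in live cells using fluorescence.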

Assay [4] in a line: qHTS assay for small molecule disruptors of the mitochondrial membrane potential - cell viability (AID 720634; calls by dose curve; also: nearly all actives have a fitted effect of over 20% in size; also: potency is read from the fitted curve at half-maximal effect). A digest of the protocol:
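Viability of HepG2 cells is scored from ATP content by luminescence; cells are exposed to compound for 1 hr at 37 C and 5% CO2, then dosed with m-MPI dye before the CellTiter-Glo reagent.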

A short description of assay [5]: qHTS assay for small molecule disruptors of the mitochondrial membrane potential (AID 720635). Also: potency is read from the fitted curve at half-maximal effect. In outline: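 HepG2 cells (2,000/well) attached overnight at 37C, then took compound for 1 hr at 37C, 5% CO2. Mito-MPS dye was added for 30 min; fluorescence was read at 490/535 nm (monomers) and 540/590 nm (aggregates).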
The nature of assay [6]: qHTS assay to test for compound auto fluorescence at 535 nm (green) in HepG2 cells (AID 720675).
A short description of assay [7]: qHTS assay to test for compound auto fluorescence at 460 nm (blue) in HEK293 cells (AID 720678). A digest of the protocol:
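HEK293 cells (2,000/well, medium with 10% dialyzed FBS) attached 4-5 hr, then exposed to compound overnight at 37C, 5% CO2. Blue fluorescence read at 405/460 nm, with triamterene as reference fluorophore.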

Assay [8] in a line: qHTS assay to test for compound auto fluorescence at 590 nm (red) in HEK293 cells (AID 720679). In outline: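 HEK293 cells (2,000/well, 10% dialyzed FBS) attached 4-5 hr, then dosed with compound or DMSO and incubated overnight at 37C, 5% CO2. Red fluorescence read at 540/590 nm, Rose Bengal sodium as reference fluorophore.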
The nature of assay [9]: qHTS assay to test for compound auto fluorescence at 535 nm (green) in HEK293 cells (AID 720680).
A short description of assay [10]: qHTS assay to test for compound auto fluorescence at 460 nm (blue) in HEK293 cell free culture (AID 720681). In outline: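 Test compounds were pinned into cell-free culture medium (DMEM with 10% FBS) and fluorescence was read directly at Ex/Em 405/460 nm. Signals were expressed as fluorescence equivalents of triamterene, with DMSO vehicle as control.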
A short description of assay [11]: qHTS assay to test for compound auto fluorescence at 535 nm (green) in HEK293 cell free culture (AID 720682). In outline: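 Compounds were pin-transferred into cell-free DMEM with 10% FBS, and green fluorescence was read at excitation 485 nm and emission 535 nm. Intensities were expressed as fluorescein-equivalent values.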
Assay [12] in a line: qHTS assay to test for compound auto fluorescence at 590 nm (red) in HEK293 cell free culture (AID 720683). A digest of the protocol:
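Tox21 10K library compounds were pinned into cell-free DMEM with 10% FBS and fluorescence was read at excitation 540 nm. Activity is expressed as Rose Bengal sodium equivalency.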

The nature of assay [13]: qHTS assay to test for compound auto fluorescence at 460 nm (blue) in HepG2 cell free culture (AID 720685). A digest of the protocol: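 Cell-free plates of MEM plus 10% FBS received 23 nL compound or DMSO vehicle; blue-channel (405/460 nm) intensity scored against triamterene as reference fluorophore.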
The nature of assay [14]: qHTS assay to test for compound auto fluorescence at 535 nm (green) in HepG2 cell free culture (AID 720686).
Assay [15] is described as follows: qHTS assay to test for compound auto fluorescence at 460 nm (blue) in HepG2 cells (AID 720687). In outline:
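Cells (2,000/well in MEM with 10% FBS) attached overnight at 37 C, then were exposed to compound or DMSO for 1 hr at 37 C, 5% CO2. Fluorescence read at Ex/Em 405/460 nm, expressed as triamterene-equivalent signal.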

The target in assay [16] is Glucocorticoid receptor (Homo sapiens) (UniProt P04150). The assay is described as follows: qHTS assay to identify small molecule antagonists of the glucocorticoid receptor (GR) signaling pathway (AID 720692; active = well fitted inhibition curve with a large enough effect in the signal ratio in the repeat runs, not every such curve was filed as active; the % refers to the signal ratio). A digest of the protocol:
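In a 1536-well cell format, compounds were added 4 h after seeding GR-bla HeLa cells, together with dexamethasone at 5 nM final; reporter activity was measured by FRET-substrate fluorescence following 18 h at 37 C.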

Assay [17] in a line: qHTS assay to test for compound auto fluorescence at 590 nm (red) in HepG2 cells (AID 720674). A digest of the protocol: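 Rose Bengal sodium served as the red fluorophore standard. HepG2 monolayers (overnight attachment, MEM with 10% FBS) were exposed to test compounds for 1 hr at 37 C and read at Ex 540/Em 590 nm.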
Assay [18] is described as follows: qHTS assay to test for compound auto fluorescence at 590 nm (red) in HepG2 cell free culture (AID 720684). A digest of the protocol: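 Readout: intrinsic compound fluorescence at 590 nm emission after 540 nm excitation, scaled to Rose Bengal sodium. Matrix was cell-free MEM with 10% FBS; DMSO vehicle wells served as control.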
The target of assay [19] is Glucocorticoid receptor (Homo sapiens) (UniProt P04150). Description: qHTS assay to identify small molecule agonists of the glucocorticoid receptor (GR) signaling pathway (AID 720691; active = well fitted activation curve with a large enough effect in the signal ratio in the repeat runs, not every such curve was filed as active; the % refers to the signal ratio). In outline: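 Compounds in DMSO, alongside positive controls, were added to GR-bla HeLa reporter cells and incubated 18 h at 37 C; GRE-driven beta-lactamase was detected by fluorescence after 2 h with FRET substrate at room temperature.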

Assay [20] is described as follows: qHTS assay for small molecule agonists of the p53 signaling pathway (AID 651631; calls by dose curve; also: nearly all actives have a fitted effect of over 15% in size). A digest of the protocol:
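Readout was fluorescence from the LiveBLAzer FRET substrate, applied for 2 h at room temperature after 16 h compound exposure at 37 °C. Cells were the p53RE-bla HCT-116 line, with beta-lactamase driven by p53 response elements.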

Chain of Glucocorticoid receptor (Homo sapiens) (P04150 whole entry, looked up): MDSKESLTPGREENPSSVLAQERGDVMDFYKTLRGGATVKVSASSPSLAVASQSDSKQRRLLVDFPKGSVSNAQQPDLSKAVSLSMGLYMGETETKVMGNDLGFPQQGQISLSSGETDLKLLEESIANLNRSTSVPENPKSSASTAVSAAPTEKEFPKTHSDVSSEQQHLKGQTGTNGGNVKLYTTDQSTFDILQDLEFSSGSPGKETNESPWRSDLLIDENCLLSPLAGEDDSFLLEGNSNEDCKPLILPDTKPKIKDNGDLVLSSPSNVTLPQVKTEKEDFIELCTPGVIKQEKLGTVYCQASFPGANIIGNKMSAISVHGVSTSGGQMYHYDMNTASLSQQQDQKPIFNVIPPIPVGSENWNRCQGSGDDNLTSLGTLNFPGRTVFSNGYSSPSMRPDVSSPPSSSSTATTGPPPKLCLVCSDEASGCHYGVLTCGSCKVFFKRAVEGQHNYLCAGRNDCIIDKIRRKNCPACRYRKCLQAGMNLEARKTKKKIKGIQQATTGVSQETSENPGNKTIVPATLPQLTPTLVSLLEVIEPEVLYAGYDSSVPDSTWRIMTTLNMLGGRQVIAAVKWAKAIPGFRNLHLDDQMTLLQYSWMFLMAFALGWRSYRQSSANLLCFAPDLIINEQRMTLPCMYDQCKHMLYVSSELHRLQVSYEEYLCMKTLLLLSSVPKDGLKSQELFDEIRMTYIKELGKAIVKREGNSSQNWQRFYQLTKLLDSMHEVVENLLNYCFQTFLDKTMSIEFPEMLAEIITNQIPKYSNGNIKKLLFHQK

Consider `CCCCN(CC)c1c([N+](=O)[O-])cc(C(F)(F)F)cc1[N+](=O)[O-]`, for which the Potency entry in [1], in [2], in [3], in assay [4] and in [16] was “inactive” in each case. Also, in assay [5], the Potency was 6.86 µM (active). Besides, the outcome in [6], in assay [7], in assay [8], in [9], in assay [10] and in assay [11] was inactive. Further, the result in assay [12], in assay [13], in assay [14] and in assay [15] was inactive.

As to `Nc1c(Cl)cc([N+](=O)[O-])cc1Cl`, the Potency result in assay [1], in assay [2], in [3] and in assay [16] was “inactive” each time. The Potency in assay [4] was 24.3 µM (active); in assay [5] it was 24.5 µM (active) and 4.33 µM (active). Further, the outcome in [17], in assay [7], in assay [8], in [11], in assay [12] and in [13] was inactive. The call in assay [14] and in assay [15] was inactive.

For the molecule `COP(=S)(OC)Oc1cc(Cl)c(Cl)cc1Cl`, the Potency result in assay [1], in assay [2], in [3], in assay [4] and in assay [16] was “inactive” throughout. Moreover, the Potency in assay [5] was 11.9 µM (active) and 29.8 µM (active) and 7.64 µM (active). Moreover, the outcome in assay [17], in assay [6], in [7], in assay [8], in [9] and in assay [10] was inactive. The result in [11], in [12], in assay [18], in assay [13], in assay [14] and in [15] was inactive.

Take `CCOP(=S)(OCC)O/N=C(\C#N)c1ccccc1`: the Potency result in assay [1], in [2], in assay [3], in [5] and in assay [16] was “inactive” in each case. Further, the Potency result in assay [4] is “inactive and 54.5 µM (active)”. Further, the molecule was called inactive in assay [17], in assay [6], in [7], in assay [8], in assay [11] and in [12]. Further, the call in [13], in [14] and in [15] was inactive.

For the molecule `C[C@]12CCC(=O)C(O)=C1CC[C@@H]1[C@@H]2CC[C@]2(C)C(=O)CC[C@@H]12`, the Potency result in assay [1], in assay [2], in assay [3], in assay [4], in assay [5] and in [16] was “inactive” in each case. Also, the molecule was called inactive in assay [17], in assay [6], in [7], in assay [8], in assay [11] and in assay [12]. In addition, the molecule was called inactive in [18], in [13], in [14] and in assay [15].

As to `CCC(C)(c1ccc(O)cc1)c1ccc(O)cc1`, the Potency result in assay [1], in assay [2], in assay [3] and in assay [4] was “inactive” throughout. Moreover, in assay [5], the Potency is 7.69 µM (active) and 9.69 µM (active). In addition, the molecule was called inactive in assay [17], in assay [6], in assay [7], in assay [8], in [9] and in assay [10]. Also, the result in [11], in [12], in [13], in assay [14] and in [15] was inactive.

Take `Cc1cccc(N)c1N`: the Potency entry in assay [1], in assay [2], in assay [3], in assay [4], in assay [19] and in assay [16] was “inactive” in each case. For the same molecule, the Potency in assay [5] is 21 µM (active) and 17.2 µM (active). In addition, the outcome in assay [17], in [6], in [7], in assay [8], in assay [9] and in assay [10] was inactive. For the same molecule, the molecule was classed as inactive in assay [11], in assay [12], in assay [13], in assay [14] and in [15].

With `C[C@]12CCC(=O)C[C@@H]1CC[C@@H]1[C@@H]2CC[C@]2(C)[C@@H](O)CC[C@@H]12`, the Potency entry in [20], in assay [2] and in assay [3] was “inactive” throughout. For the same molecule, the call in assay [7], in [8], in assay [9], in assay [10], in assay [11] and in [12] was inactive. The molecule was called inactive in [18], in [13], in assay [14] and in [15].
